# Results filed as inconclusive are left out. The source made the active and inactive calls. How the source made its calls: active means hit-call score of the fitted dose curve at least 0.9, where 1 is the maximum; inconclusive means response in the unintended direction; inactive means score below 0.9.
# How the values were obtained:
# [1] = target: Cellular tumor antigen p53 (Homo sapiens) (UniProt P04637); experiment: TOX21_p53_BLA_p2_ratio: Tox21 HCT-116 p53 Agonism Beta-lactamase Assay, Ratio, Phase 2 (AID 2283592)
# Chain of Cellular tumor antigen p53 (Homo sapiens) (P04637 whole entry, looked up): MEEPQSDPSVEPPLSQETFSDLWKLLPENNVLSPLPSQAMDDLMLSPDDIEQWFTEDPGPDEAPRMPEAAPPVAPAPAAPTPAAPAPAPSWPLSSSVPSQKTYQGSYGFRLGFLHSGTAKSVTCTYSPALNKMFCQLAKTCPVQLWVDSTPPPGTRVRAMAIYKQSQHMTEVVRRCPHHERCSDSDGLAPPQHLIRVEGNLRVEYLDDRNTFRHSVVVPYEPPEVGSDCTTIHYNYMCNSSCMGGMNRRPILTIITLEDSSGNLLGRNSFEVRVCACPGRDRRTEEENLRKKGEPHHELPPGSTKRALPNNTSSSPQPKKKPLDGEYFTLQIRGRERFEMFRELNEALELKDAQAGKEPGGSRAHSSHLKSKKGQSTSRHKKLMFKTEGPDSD
# Outline: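 DMSO-normalized, positive-direction endpoint derived from the 460 nm/530 nm FRET ratio in HCT116 p53 beta-lactamase reporter cells exposed 16 h at 37C and loaded with CCF4-AM for 2 h.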
# [2] = TOX21_p53_BLA_p3_viability: Viability Assessment in the Tox21 HCT-116 p53 Agonism Beta-lactamase Assay, Phase 3 (AID 2283593);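 further: cells exposed to compound for 16 h before reading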
# Outline: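 Cellular ATP was quantified by CellTiter-Glo luminescence, read after 30 min at room temperature. Beforehand, HCT116 cells (4000/well) received compound 5 h post-seeding, 217-fold diluted from DMSO, then incubated 16 h at 37C.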
# [3] = target: Cellular tumor antigen p53 (Homo sapiens) (UniProt P04637); experiment: TOX21_p53_BLA_p3_ratio: Tox21 HCT-116 p53 Agonism Beta-lactamase Assay, Ratio, Phase 3 (AID 2283596)
# Outline: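 Cells were seeded at 4000/well, rested 5 h at 37C, then dosed with DMSO compound solutions (217-fold dilution) for 16 h. CCF4-AM substrate was loaded for 2 h at room temperature, and the 460/530 nm emission ratio was fitted for gain of signal versus DMSO.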
# [4] = TOX21_p53_BLA_p5_viability: Viability Assessment in the Tox21 HCT-116 p53 Agonism Beta-lactamase Assay, Phase 5 (AID 2283600)
# Outline: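 Here cell health was gauged by ATP levels in wells holding 4000 cells, each treated 16 h with DMSO-delivered compounds at 217-fold dilution; reduced luminescence marked toxicity.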
# [5] = target: Cellular tumor antigen p53 (Homo sapiens) (UniProt P04637); experiment: TOX21_p53_BLA_p4_ratio: Tox21 HCT-116 p53 Agonism Beta-lactamase Assay, Ratio, Phase 4 (AID 2283601)
# Outline: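 Signal is the blue/green (460nm/530nm) ratio of cleaved versus uncleaved CCF4-AM substrate, read after 2 h substrate loading. Cells were HCT116 carrying the p53-responsive beta-lactamase reporter, dosed 16 h at 37C, 5% CO2; CellTiter-Glo measured in parallel.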
# [6] = ACEA_ER_AUC_viability: ACEA Biosciences xCELLigence Real-Time Cell Analysis on Estrogen Receptor Agonism for Viability (AID 2283782);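 further: hit means loss of impedance signal meaning reduced cell growth or viability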
# Outline: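 Viability endpoint: reduced impedance area under the curve relative to DMSO, recorded by real-time electrode sensing over ~80 h of continuous exposure. Duplicate plates of T47D in hormone-depleted medium; eight concentrations, 1:4 dilutions, 100 uM maximum.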
# [7] = target: Cellular tumor antigen p53 (Homo sapiens) (UniProt P04637); experiment: TOX21_p53_BLA_p5_ratio: Tox21 HCT-116 p53 Agonism Beta-lactamase Assay, Ratio, Phase 5 (AID 2283599)
# Outline: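 Beta-lactamase reporter ratio (blue 460 nm over green 530 nm, 405 nm excitation) after 2 h CCF4-AM loading, in HCT-116 cells exposed 16 h at 37 C to compounds pinned at 217-fold dilution. Increases relative to DMSO baseline scored.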
# [8] = TOX21_p53_BLA_p4_viability: Viability Assessment in the Tox21 HCT-116 p53 Agonism Beta-lactamase Assay, Phase 4 (AID 2283597);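 further: hits lower the luminescence signal meaning cytotoxicity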
# Outline: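 In this multiplexed secondary endpoint, HCT116 cells (4000 per well, compound at 5 h, 16 h treatment) received CellTiter-Glo after the beta-lactamase read. Luminescence after 30 min RT reflects ATP, and falling signal marks cytotoxicity.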
compound,measurement,setting,value
COC(=O)CCC[N+](C)(C)C,outcome,[1],inactive
same,outcome,[2],inactive
same,outcome,[3],inactive
same,outcome,[4],inactive
NCCN1CCOCC1,outcome,[1],inactive
same,outcome,[2],inactive
same,outcome,[3],inactive
same,outcome,[4],inactive
same,outcome,[5],inactive
same,outcome,[6],inactive
C#C[C@]1(OC(C)=O)CC[C@H]2[C@@H]3CCC4=CC(=O)CC[C@@H]4[C@H]3CC[C@@]21C,outcome,[1],inactive
same,outcome,[2],inactive
same,outcome,[3],inactive
same,outcome,[7],inactive
same,outcome,[5],inactive
O=C(O)C1CCCN1 (stereo not given),outcome,[1],inactive
same,outcome,[2],inactive
same,outcome,[3],inactive
same,outcome,[7],inactive
same,outcome,[5],inactive
CO/N=C(\C(=O)N[C@@H]1C(=O)N2C(C(=O)O)=C(CSc3nc(=O)c(O)nn3C)CS[C@H]12)c1csc(N)n1,outcome,[1],inactive
same,outcome,[2],inactive
same,outcome,[3],inactive
same,outcome,[7],inactive
same,outcome,[5],inactive
CCn1cc(C(=O)O)c(=O)c2cc(F)c(N3CCNCC3)nc21,outcome,[1],inactive
same,outcome,[2],inactive
same,outcome,[3],inactive
same,outcome,[7],inactive
same,outcome,[5],inactive
NCCCC[C@H](N)C(=O)O,outcome,[1],inactive
same,outcome,[2],inactive
same,outcome,[3],inactive
same,outcome,[7],inactive
same,outcome,[5],inactive
CCC(CO)(CO)COCC(CC)(CO)CO,outcome,[1],inactive
same,outcome,[2],inactive
same,outcome,[3],inactive
same,outcome,[4],inactive
same,outcome,[5],inactive
N#Cc1cc2ccccc2c2ccccc12,outcome,[1],inactive
same,outcome,[2],inactive
same,outcome,[3],inactive
same,outcome,[7],inactive
same,outcome,[5],inactive
CC1=C(/C=C/C(C)=C/C=C/C(C)=C/C(=O)Oc2c(C)c(C)c3c(c2C)CC[C@@](C)(CCC[C@H](C)CCC[C@H](C)CCCC(C)C)O3)C(C)(C)CCC1,outcome,[1],inactive
same,AC50,[2],42.8 µM (active)
same,outcome,[3],inactive
same,outcome,[7],inactive
same,outcome,[5],inactive
CCCCCCCC(=O)Oc1c(Br)cc(C#N)cc1Br,AC50,[1],67.3 µM (active)
same,outcome,[2],inactive
same,outcome,[3],inactive
same,outcome,[7],inactive
same,outcome,[5],inactive
COc1ccc(S(=O)(=O)N2c3ccc(Cl)cc3[C@@](O)(c3ccccc3Cl)[C@H]2C(=O)N2CCC[C@@H]2C(N)=O)cc1OC,outcome,[1],inactive
same,outcome,[2],inactive
same,outcome,[8],inactive
same,outcome,[7],inactive
ICCc1ccccc1,outcome,[1],inactive
same,outcome,[2],inactive
same,outcome,[8],inactive
same,outcome,[7],inactive
same,outcome,[5],inactive
CN(C(=O)c1c(O)c2ccccc2n(C)c1=O)c1ccccc1,outcome,[1],inactive
same,outcome,[2],inactive
same,outcome,[8],inactive
same,outcome,[7],inactive
same,outcome,[4],inactive
same,outcome,[5],inactive
O=C(C=Cc1ccc(O)c(O)c1)O[C@@H]1C[C@](O)(C(=O)O)C[C@@H](O)[C@H]1O,outcome,[1],inactive
same,outcome,[2],inactive
same,outcome,[8],inactive
same,outcome,[7],inactive
same,outcome,[5],inactive
C[C@H](Cc1ccc(O)c(O)c1)[C@@H](C)Cc1ccc(O)c(O)c1,outcome,[1],inactive
same,outcome,[2],inactive
same,AC50,[8],25.9 µM (active)
same,outcome,[7],inactive
same,outcome,[5],inactive

# Reference: PubChem BioAssay (EPA / NIEHS)
